MazEF act = MazEF (E. coli) toxin RNase activation. P0AE70. FAM/BHQ RNA-DNA oligo cleavage fluorescence, 5 h. activation, % at 20 µM. actives 0.32% (n = 350,000). AID 504720; in the data active means activation above about 50%
Target sequence (P0AE70 whole entry, looked up): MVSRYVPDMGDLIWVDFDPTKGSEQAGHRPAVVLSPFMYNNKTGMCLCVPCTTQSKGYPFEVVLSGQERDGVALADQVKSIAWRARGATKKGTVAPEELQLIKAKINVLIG
3CLpro inhibitor = SARS-CoV 3CLpro protease inhibition; recombinant SARS-CoV 3CLpro, quenched FRET peptide cleavage; inhibition, % at 6 µM; P0C6X7; actives 0.14% (n = 290,000); in the data active means inhibition above about 12%
PfHsp40 yeast = restores yeast growth despite PfHsp40 toxicity; S. cerevisiae expressing PfHsp40, growth rescue, ATP luminescence; growth rescue, % at 12.5 µM; actives 0.68% (n = 340,000); in the data active means growth rescue above about 28%, passing the limit was not always enough;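 further: yeast W303a lacking pdr1 and pdr3 grown in galactose medium; growth measured after three days at 30 °C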
Vc quorum ag = quorum light induction in luxS cqsA deficient V. cholerae; V. cholerae BH1578 lux reporter, luminescence, 6 h; activation, % at 18.7 µM; actives 0.16% (n = 350,000); in the data active means activation mostly above about 9.7%, no sharp cut-off
DUSP3 inh = DUSP3 (human) phosphatase inhibition; recombinant VHR phosphatase, pNPP absorbance; P51452; inhibition, % at 13.3 µM; actives 0.52% (n = 290,000); in the data active means inhibition above about 50%
Target sequence (P51452 whole entry, looked up): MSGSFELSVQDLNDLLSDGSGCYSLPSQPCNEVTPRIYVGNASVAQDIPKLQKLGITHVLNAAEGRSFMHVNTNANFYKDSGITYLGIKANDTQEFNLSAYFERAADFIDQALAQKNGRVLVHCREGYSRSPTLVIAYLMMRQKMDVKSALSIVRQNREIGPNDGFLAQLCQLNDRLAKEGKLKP
BJeLR lethal = kills HRASV12-expressing BJeLR cells; BJeLR (HRASV12) viability, CellTiter-Glo ATP luminescence, 48 h; inhibition, % (no concentration beside the values); actives 0.17% (n = 300,000); AID 1554; in the data active means inhibition above about 50%
Numbers without * were called inactive; i = inactive; . = no result shown. Only some compounds are listed: those with a hit (about 1.7% of all), similar ones and a draw of the others.

SMILES | MazEF act | 3CLpro inhibitor | PfHsp40 yeast | Vc quorum ag | DUSP3 inh | BJeLR lethal
COC(=O)C12OCC34C(CC5C(C)=C(O)C(=O)CC5(C)C3C(O)C1O)OC(=O)C(OC(=O)C=C(C)C)C24 (configuration not stated) | -1 | . | 1 | i | . | .
O=C(COC(=O)c1ccc(Cl)c(S(=O)(=O)N2CCCCCC2)c1)NCc1ccccc1 | 1 | . | . | -1 | . | .
CSc1ccc(/C=N/NC(=O)c2ccc(O)cc2)cc1 | -2 | 0 | 0 | i | 60* | 11
CCOc1ccccc1NC(=O)CN(c1ccc(Cl)cc1)S(C)(=O)=O | -4 | 1 | 1 | 1 | 16 | 2
CCc1ccc(/C=C2/SC(=S)N(CCC(=O)NCCCN3CCOCC3)C2=O)cc1 | -12 | 5 | 2 | 0 | 11 | 106*
O=[N+]([O-])c1ccc(-c2cn3nc(-c4ccccc4)c(-c4ccccc4)nc3n2)cc1 | 164* | 1 | . | 0 | 9 | -2
CC(C)Cc1nc(SCc2cccnc2)c2c(=O)n(C)c(=O)n(C)c2n1 | 2 | 0 | 33* | -1 | 23 | -5
COc1ccc(C(=O)NNS(=O)(=O)c2ccccc2)cc1 | -1 | -1 | -2 | i | 2 | -7
Cc1ccc(CNC(=O)CSc2c3c(nc4cc(Cl)ccc24)CCCC3)o1 | 2 | 2 | 1 | 26* | 25 | -10
Cc1ccc(C)c2nc(SCC(=O)NCc3cccs3)c(C#N)cc12 | -11 | -1 | -1 | 0 | 53* | 1
Cc1ccc(NC2CCCN(C(=O)CN3C(=O)CSC3=O)C2)cc1C (configuration not stated) | 4 | 2 | -1 | i | 53* | -4
CCCc1cc(NCc2ccccn2)n2nc(C)c(-c3ccccc3)c2n1 | -2 | -5 | 67* | 0 | 20 | 0
O=c1[nH]c2cccc(Cl)c2c2ccccc12 | -6 | . | . | i | . | .
COC(=O)CC1(C(=O)OC)Nc2cc(Cl)c(Cl)cc2S(=O)(=O)N1O (configuration not stated) | 123* | . | . | i | . | .
C/C(=N\NC(=O)c1cccnc1)c1ccccc1 | 4 | -3 | -1 | -2 | 59* | 4
COc1cccc(C(=O)N2CCCN(C)CC2)c1OC | 12 | -2 | -1 | 0 | 6 | 4
O=C(Nc1cc(Sc2ccccn2)cc([N+](=O)[O-])c1)c1cccc(F)c1 | 52* | 6 | 0 | 0 | -2 | -1
Cc1ccc(CNC(=O)c2ccccc2SCC(=O)NCC2CCCCC2)cc1 | 5 | 5 | -2 | i | 54* | 0
COc1sc(SC)cc1/C=N/NC(=O)c1ccncc1 | -32 | -2 | 0 | 0 | 26 | 0
Cc1ccc(CNc2ccc3c(c2)OCO3)cc1 | 59* | -8 | 1 | i | -21 | 15
C/C(=N\NC(=S)NCc1ccccc1)c1cccc(Br)c1 | -2 | 0 | 136* | 0 | -10 | 5
Cc1ccc(-n2nnnc2SCc2nc3sc(C)c(C)c3c(=O)[nH]2)cc1 | 68* | -1 | -1 | 0 | 1 | 9
COc1ccc(CNC(=O)c2cc3c(=O)n4ccccc4nc3n(Cc3cccnc3)c2=N)cc1 | 557* | -7 | 0 | 4 | 20 | 2
O=C(c1ccc(CNS(=O)(=O)c2ccccc2)cc1)N1CCN(c2ccccn2)CC1 | -1 | 0 | 0 | 0 | 3 | .
COc1ccc(OCC(=O)N2CCC(Cc3ccccc3)CC2)cc1 | -5 | 1 | 0 | 0 | 11 | -1
SMILES | MazEF act | 3CLpro inhibitor | PfHsp40 yeast | Vc quorum ag | DUSP3 inh | BJeLR lethal
CCCCCCCCCCOC(=O)NC1CCS(=O)(=O)C1 (configuration not stated) | -8 | 4 | 3 | 0 | 24 | -4
COc1ccc(-c2ccc(CN3C(C)C(=O)N(Cc4cn(Cc5ccco5)nn4)CCS3(=O)=O)cc2)cc1 (configuration not stated) | 1 | . | . | 0 | . | .
Oc1ccc(-c2cc(-c3ccc(O)cc3)nc(-c3ccccc3)n2)cc1 | 59* | 4 | 2 | 1 | 21 | -3
O=[N+]([O-])c1ccc(OCCCCN2CCc3ccccc3C2)cc1 | 1 | 0 | 2 | i | 30 | 2
N#C/C(=N\Nc1ccc(Cl)cc1)C(=O)c1ccccc1 | -18 | 5 | 2 | 0 | 3 | 24
Nc1ccccc1-c1nc2ccccc2s1 | 3 | 0 | 0 | -1 | 12 | 12
FC(F)(F)c1ccc(CN2CCCCCC2)cc1 | 1 | 4 | 2 | -2 | 52* | -11
COc1cc(SC#N)ccc1N=Cc1c(C)[nH]n(-c2ccc(C)cc2C)c1=O | 9 | 2 | 38* | i | -17 | 10
Nc1ccc2c(c1)C/C(=C/c1ccco1)C2=O | -57 | -1 | 0 | 0 | 72* | 2
CC1=CC(=C(C#N)c2nc3ccccc3s2)C=C(C)N1Cc1ccco1 | 605* | -7 | 1 | 0 | 24 | 0
COC(=O)[C@H]1C[C@@]2(O)CN(S(=O)(=O)c3ccc(C)cc3)C[C@@]2(OC(=O)NCC2CCCCC2)C[C@H]1C(=O)OC | 5 | . | . | 1 | . | .
CC1=CC=CN2C1=NC(=O)CC2(C)C(=O)N(CC(=O)NC1CCCC1)c1cc(C)cc(C)c1 (configuration not stated) | 7 | -4 | -1 | i | 13 | 9
COc1ccccc1CNC(=O)C(=O)NCC1OCCCN1S(=O)(=O)c1ccc(F)cc1C (configuration not stated) | 5 | 3 | 1 | 1 | 6 | 1
Cc1ccc(CC(C)(O)CC(C)(O)Cc2ccc(C)cc2)cc1 (configuration not stated) | 1 | . | . | -1 | . | .
O=C(N1CCOCC1)C12CC3CC(C1)CC(C(=O)N1CCOCC1)(C3)C2 | 5 | -8 | -1 | 5.6* | 3 | 1
CCCOc1ccc(C(=O)NNC(=S)NC(=O)c2ccccc2)cc1 | 1 | 1 | -2 | 1 | 21 | 7
O=C(Oc1ccc(N(C(=O)c2ccncc2)S(=O)(=O)c2cccs2)cc1)c1ccncc1 | 0 | 1 | 1 | i | 8 | -1
COc1ccc(OC)c(S(=O)(=O)N(C)CC(=O)N2CCCCC2)c1 | -3 | -1 | 0 | 0 | 53* | -7
Cc1ccc(C(=O)Nc2scc(-c3ccccc3)c2C(=O)O)cc1 | 0 | . | 119* | i | . | -10
COc1ccc(C2c3ccc4ccccc4c3Oc3ncn(CCCN(C)C)c(=N)c32)cc1 (configuration not stated) | 50* | -12 | 4 | 1 | 2 | 54*
COc1ccc(CNC(=O)COC(=O)c2c[nH]c(=O)[nH]c2=O)cc1OC | 1 | 2 | 34* | -1 | 32 | 4
O=C1c2cc3c(cc2CCC1c1ccc2c(c1)OCO2)OCO3 (configuration not stated) | 0 | . | . | -3 | . | .
CC1CN(C(=O)COC(=O)c2ccc(F)cc2Cl)CC(C)O1 (configuration not stated) | 6 | 4 | 0 | -1 | 50* | -18
CCOC(=O)c1cc(OC(=O)c2ccccc2)n(-c2ccccc2)n1 | -3 | -2 | 112* | 0 | 12 | -3
O=S(=O)(NC1CCCCC1N1CCC(O)CC1)c1ccccc1 (configuration not stated) | -5 | 3 | -2 | -1 | 58* | -1

High-throughput results: PubChem, several laboratories
